Results from ChEMBL document CHEMBL4513216, “Probing the Open Global Health Chemical Diversity Library for Multistage-Active Starting Points for Next-Generation Antimalarials” (ACS Infect Dis, 2020).
In all, about 69,000 compounds went through this assay and about 8,600 (12%) showed an effect of 50% or more. The list comes from a sample in which strong results are over-represented; it also holds similar structures and randomly drawn compounds.

The compounds below were run on Plasmodium berghei (assay: Screen against P. berghei liver stage (PbLuc), transformed with Luciferase, at 10uM). Conditions: tested at 10 uM.
Type: functional, HepG2
`CCn1ccc(C(=O)N2CCCC2(C)c2nc(C)cc(N(C)C)n2)n1` (stereo not drawn) showed an INHIBITION of -4.51%. Compound `Cc1ccc(Oc2c(F)cccc2OC[C@@H](N)CC(C)C)cc1` has an INHIBITION of 79.6%. `Cc1noc(CNc2ccc(OC(F)F)cc2OC(F)F)n1` showed an INHIBITION of -29.9%. Compound `CCCNc1ccc(C(=O)NCCc2cccc(OC)c2)cn1` has an INHIBITION of 25.3%. Work on `CN1CCCC1c1cncc(C(=O)NCc2ccccc2)n1` (stereo not drawn) yielded an INHIBITION of 40.6%. With `CCc1nc(CC(=O)NCC(Cc2ccc(F)cc2)C(N)=O)cs1` (stereo not drawn) the INHIBITION was 48.2%. `Cc1noc(C(C)N2CCN(CCC(=O)N3CCCCC3)CC2)n1` (stereo not drawn) showed an INHIBITION of 17.4%. `CN(Cc1nc(Cc2cccc(C(F)(F)F)c2)no1)CC1CCCCO1` (stereo not drawn) showed an INHIBITION of 42.1%. For `COC(=O)CNC(=O)c1nc(Br)sc1C(C)C`, the INHIBITION was 45.3%. Compound `Cc1cc(C)n(CC(C)NCc2nncn2C2CCCCC2)n1` (stereo not drawn) has an INHIBITION of -47.9%. Work on `CC(C)N1CCC2(CCCN(c3nccc(C(F)(F)F)n3)C2)CC1` yielded an INHIBITION of -12.2%. `CC(C)C(NC(=O)Nc1ccc(F)cc1)C(=O)N(C)C` (stereo not drawn) was tested, and the INHIBITION was 18.7%. `COC(=O)C1(NCC(=O)Nc2cc(C)ccc2OC)CCCCC1` was tested, and the INHIBITION was 5.11%. With `Cc1nc(N2CCN(C)CC2)ncc1C(=O)N1CCN(C)CC1` the INHIBITION was 23%. In the case of `O=C1C[C@H]2[C@H](CCN2C(=O)c2cc[nH]n2)N1Cc1cccnc1`, the INHIBITION is reported as 40.8%. For `Cc1cnc(N2Cc3cnn(Cc4ccc(F)cc4)c3C2)nc1N(C)C`, the INHIBITION was 77.6%. Compound `COC(=O)NCC(=O)NC1(C)CCc2ccccc2C1` (stereo not drawn) has an INHIBITION of 7.3%. `CC(=O)N1CC(=O)N(c2cnn(C)c2)CC12CCN(Cc1ccco1)C2` (stereo not drawn) was tested, and the INHIBITION was 29.7%. For `CNc1nc(C)c(C(=O)N2C[C@@H](C(=O)O)[C@H](C3CC3)C2)s1`, the INHIBITION was 83.8%. `Cc1cnn(CC2CCCN2C(=O)c2c(F)cccc2Cl)c1` (stereo not drawn) gave an INHIBITION of -59.4%. Compound `O=C1NCC2=Nc3ccccc3NC(c3ccc(O)cc3)C12` (stereo not drawn) has an INHIBITION of -72.4%. With `CS(=O)(=O)N1CCC2(CC1)CC(NCc1ccco1)c1ccccc12` (stereo not drawn) the INHIBITION was 66.6%. `Cc1cc(CNC(=O)N(Cc2ccc(F)cc2F)C2CC2)no1` showed an INHIBITION of 44.1%. For `Cc1nc(O)cc(C2CCCN2CCO)n1` (stereo not drawn), the INHIBITION was 13.5%. `CN(Cc1ccncc1)C1COC2(CCN(Cc3ccco3)CC2)C1` (stereo not drawn) gave an INHIBITION of 59%. In the case of `CS(=O)(=O)N1CC[C@@H]2[C@@H]1CCN2Cc1ccc2c(c1)OCO2`, the INHIBITION is reported as 7.5%. `CN(Cc1cnn(C)c1)C(=O)NCc1nnc2n1CCC2` was tested, and the INHIBITION was -22.6%. Work on `NC(=O)C1CCN(CC(=O)N(Cc2ccccc2)Cc2nccs2)CC1` yielded an INHIBITION of 2.15%. Work on `CCN(C(=O)c1nc2c(s1)CCCN2C(C)=O)C(C)C` yielded an INHIBITION of 5.68%. Work on `CC(C)(C)OC(=O)N[C@H]1CCN(c2cncc(Br)c2)C1` yielded an INHIBITION of 22%. For `O=C1NCC2(CCC(C(=O)N3CCCC(O)C3)CC2)Oc2ccccc21` (stereo not drawn), the INHIBITION was 8.72%. Work on `CC(NC1(CNC(=O)OC(C)(C)C)CCOCC1)c1ccccc1` (stereo not drawn) yielded an INHIBITION of 36.6%. In the case of `CNC(=O)[C@@H]1CC[C@@H]2[C@@H](CCN2Cc2cn(C)c3ccccc23)O1`, the INHIBITION is reported as -20.1%. `COC(=O)N1CCCCC1C(=O)N1CCCN(c2ccnc(C)c2)CC1` (stereo not drawn) showed an INHIBITION of 15.9%. Compound `O=C(CC1[C@H]2CN(Cc3ccsc3)C[C@@H]12)N1CCCC1` (stereo partly drawn) has an INHIBITION of 7.5%. `O=C(C[S+]([O-])Cc1ccc(F)cc1Cl)N1CCc2sccc2C1` (stereo not drawn) gave an INHIBITION of -3.96%. For `COCCN1CCC(Nc2ccc(C#N)cc2F)CC1`, the INHIBITION was 21.7%. `CN(C)c1nccc(C2CCN(c3ncccn3)CC2)n1` was tested, and the INHIBITION was 76.8%. For `COc1ccc(-c2ccncc2)cc1CNC1CCCC1`, the INHIBITION was 51.7%. Work on `CN1CCC(CN2CCC3(CCCN(Cc4ccoc4)C3)C2=O)CC1` (stereo not drawn) yielded an INHIBITION of 1.34%. `O=C(CSC1CCCC1)N1CCN(C(=O)C2CC2c2ccccc2)CC1` (stereo not drawn) showed an INHIBITION of 46.4%. With `COCCN1CCCC1c1nccnc1Nc1nccs1` (stereo not drawn) the INHIBITION was 61.9%. With `Cc1ccc(OCc2occc2C(=O)N2CCCCC(N)C2)cc1` (stereo not drawn) the INHIBITION was 11.8%. In the case of `NC(=O)Cn1nc(-c2ccccc2F)ccc1=O`, the INHIBITION is reported as 15.4%. `COCCN1CCN(S(=O)(=O)C2CC2)Cc2ccc(C)nc21` showed an INHIBITION of 0.804%. `COc1ccc(-c2noc(CNC(C)Cn3cccn3)n2)c(OC)c1` (stereo not drawn) gave an INHIBITION of 53.8%. Compound `CSc1nnc(CC2CCN(C(=O)COc3cccnc3)CC2)n1C` has an INHIBITION of 73%. `Fc1ccccc1-c1nc(CNCCn2cccn2)cs1` was tested, and the INHIBITION was -58.7%. With `CCN1CCCN(S(=O)(=O)c2cc3ccccc3o2)CC1` the INHIBITION was 46.6%. Compound `Cc1cc(C2CCCN(Cc3noc(Cc4ccccc4)n3)C2)n[nH]1` (stereo not drawn) has an INHIBITION of -10.8%. Compound `Cc1ccc(C(=O)N2CCCCC2c2[nH]ncc2S(C)(=O)=O)s1` (stereo not drawn) has an INHIBITION of 36.7%. `Cc1nc(C)n(CC2CN(CCCOc3ccc(F)cc3)CCO2)n1` (stereo not drawn) was tested, and the INHIBITION was 25.6%. `O=C(c1[nH]nc(C2CC2)c1Cl)N1CCCC1` gave an INHIBITION of -46.7%. `Cc1nc(COC[C@@H]2CC[C@H]3NCC[C@H]3O2)cs1` showed an INHIBITION of 55.6%. In the case of `COCC1Cn2nnc(-c3cnn(C)c3)c2CN1Cc1cccs1` (stereo not drawn), the INHIBITION is reported as 2.58%. In the case of `CCOCC1CN(S(=O)(=O)C2CC2)Cc2ncn(CC3CC3)c21` (stereo not drawn), the INHIBITION is reported as 7.53%. For `COc1c(C2CCCN2C(=O)c2nccnc2N)c(C)nn1C` (stereo not drawn), the INHIBITION was 14.1%. With `CCOC(C)c1noc(CN2CCN(Cc3ccno3)CC2)n1` (stereo not drawn) the INHIBITION was 33.4%. With `Cc1cc(C(=O)N2CCn3c(COCC4CCCC4)cnc3C2C)on1` (stereo not drawn) the INHIBITION was 37.3%. `Cc1nn(C)c(Cl)c1C(=O)NCC(c1ccsc1)N(C)C` (stereo not drawn) was tested, and the INHIBITION was 36.4%. `CN1CCOC(CN(C(=O)CCc2cnn(C)c2)c2nccs2)C1` (stereo not drawn) was tested, and the INHIBITION was 62.6%. `O=C(c1cc2c(s1)CCC2)N1CCCC1c1noc(C2CC2)n1` (stereo not drawn) showed an INHIBITION of -56.7%. Compound `O=S(=O)(c1ccccc1Cl)N1CCCC(c2ncc[nH]2)C1` (stereo not drawn) has an INHIBITION of 21.6%. In the case of `CC1(C(N)=O)CCCN(c2cnccn2)C1` (stereo not drawn), the INHIBITION is reported as 53.2%. `CN1C(=O)CCC12CCN(Cc1ccco1)CC2` gave an INHIBITION of 16.1%. Compound `Cc1cc(N)nc(C2(C)CCCN2C(=O)Cc2ccc(F)cc2)n1` (stereo not drawn) has an INHIBITION of 29.2%. In the case of `CS(=O)(=O)CCCN1CCSCC1c1ccc(Cl)cc1` (stereo not drawn), the INHIBITION is reported as 31.9%. For `c1ccc(NCc2cn3c(n2)CN(Cc2ccoc2)CC3)nc1`, the INHIBITION was -13.7%. `CCc1cnc(N2CC[C@H]3[C@@H]2CCC(=O)N3CC2CCOCC2)nc1` gave an INHIBITION of 51.2%. With `CC1CN(C(=O)c2ccnc(-n3cncn3)c2)c2ccccc2S1` (stereo not drawn) the INHIBITION was -40.7%. `CCn1c(C)nnc1SCCNc1nc(C)nc2c1cnn2C` was tested, and the INHIBITION was 26.7%. `Cc1cccc(N2CCC(NCc3cnc(C4CCC4)s3)CC2)n1` was tested, and the INHIBITION was 36.5%. In the case of `CCN(CC)c1ncc(CNC2CCc3nc(C(C)C)nn3C2)s1` (stereo not drawn), the INHIBITION is reported as -3.54%. With `O=C(CC(F)(F)F)N1CCc2onc(Cn3cccn3)c2C1` the INHIBITION was 32.4%. Compound `CC(C)n1ncc2c1NC(=O)CC21C(=O)Nc2c(Br)cc(Cl)cc21` (stereo not drawn) has an INHIBITION of 59.3%. Compound `NC(=O)c1ccc(OCCCN2C[C@H](C3CC3)[C@@H](N)C2)cc1` has an INHIBITION of -13.4%. In the case of `CCc1nnc2n1CCN(CC(=O)N(CC)C1=CCCCC1)C2`, the INHIBITION is reported as 24.6%. `O=S(=O)(Cc1ccccc1)NCc1ccco1` gave an INHIBITION of 11.5%. `COc1ccc(CCN2C(=O)O[C@@H]3CN(C4CCSCC4)C[C@@H]32)cc1` showed an INHIBITION of 47.6%. `CN(CCC(O)c1ccccc1)Cc1ccccc1C#N` (stereo not drawn) was tested, and the INHIBITION was 41.1%. For `CCOC1COC2(CCN(c3ncc(C)cn3)CC2)C1` (stereo not drawn), the INHIBITION was 10.6%. `Cc1cc(CNC(=O)Nc2cccc(COCCOC(C)C)c2)no1` showed an INHIBITION of 29.5%. `CN(Cc1cn2c(n1)CN(Cc1ccc(F)cc1)CC2)Cc1ccco1` gave an INHIBITION of 59%. Compound `C[C@@H]1CN(C(=O)CCN2CCCC2)CC[C@@]1(O)C1CCOCC1` has an INHIBITION of 25.4%. Work on `COc1ccc(NC(C)=O)cc1OCc1cccnc1` yielded an INHIBITION of 66.5%. `NC(=O)c1nc(CC(=O)Nc2cccc(C(F)(F)F)c2)no1` showed an INHIBITION of -14.8%. In the case of `CCCc1cc(CN(C)C2CCSCC2)n[nH]1`, the INHIBITION is reported as 50.1%. For `COCC(=O)NC[C@]12COC[C@H]1CN(c1ncc(F)cn1)C2`, the INHIBITION was -22.1%. With `CCOc1cc(CNCc2nc(C)cc(=O)[nH]2)c(Cl)cc1OC(C)C` the INHIBITION was 39.6%. `CCC[C@@H]1CN(Cc2c[nH]nc2-c2ccc(F)cc2)C[C@H]1NS(C)(=O)=O` gave an INHIBITION of 27.4%. `Cc1ccc(-c2cccc(N3CCC(NC4CCOCC4)CC3)c2)cc1` showed an INHIBITION of 39.3%. Work on `Cc1cccc(Oc2nccnc2C2CCN(C(=O)C(C)(C)N)CC2)c1` yielded an INHIBITION of 47.1%. In the case of `COCCN1C[C@@H](C)[C@@]2(COCCN(C(=O)c3cnc(C)cn3)C2)C1`, the INHIBITION is reported as 8.57%. `CC1=C(c2ccc(F)cc2)S(=O)(=O)N=C1N1CCc2ccccc21` showed an INHIBITION of 0.29%. `CC(=O)NCc1ccc(-n2ccnc2C)nc1` showed an INHIBITION of 57.6%. `c1nc(N2CCCC2Cn2cncn2)c2sccc2n1` (stereo not drawn) was tested, and the INHIBITION was 10.65%. `CCOCC1CN(Cc2ccoc2)Cc2nn(C)cc21` (stereo not drawn) gave an INHIBITION of 16.8%. `O=C(Cc1ccccn1)N1CCC2(CC1)[C@H](O)C[C@@H]2O` was tested, and the INHIBITION was 39%. Work on `CCn1cc(-n2cc3nc(N4CCN(C)CC4)[nH]cc-3c2=O)cn1` yielded an INHIBITION of -5.53%. `COc1ccc(C2Nc3cc(Cl)ccc3C3=NCCN32)cc1CO` (stereo not drawn) showed an INHIBITION of 46%. For `Cc1occc1C(=O)N1CCn2c(COCC3CC3)cnc2C1C` (stereo not drawn), the INHIBITION was 39.3%. For `Fc1ccc(OC2CCN(CCn3cncn3)CC2)cc1`, the INHIBITION was -5.69%. Work on `COCc1ncc(CN2CC[C@@](O)(COC)C(C)(C)C2)cn1` yielded an INHIBITION of 31%.
